# Assay results published in PubChem BioAssay (EPA / NIEHS).
# The source made the active and inactive calls. The calls were made as follows: active = hit-call score of the fitted dose curve at least 0.9, where 1 is the maximum; inactive = score below 0.9.
# Target: Transcriptional activator Myb (Homo sapiens) (UniProt P10242)
# Experiment: ATG_Myb_CIS: Attagene CIS-FACTORIAL HepG2 Assay for human Myeloblastosis (Myb) Proto-Oncogene Transcription Factor (AID 2282986)
# Conditions: HepG2 Attagene CIS-FACTORIAL Myb reporter transcription; actives raise or lower the signal
# Method in brief: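 Transiently transfected HepG2 cells carrying a multiplexed cis-promoter reporter set report endogenous Myb activity after 24 h compound exposure. Reporter mRNA is read by RT-PCR with capillary electrophoresis of fluorescent products, fitted bidirectionally against DMSO.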
# Chain of Transcriptional activator Myb (Homo sapiens) (P10242 whole entry, looked up): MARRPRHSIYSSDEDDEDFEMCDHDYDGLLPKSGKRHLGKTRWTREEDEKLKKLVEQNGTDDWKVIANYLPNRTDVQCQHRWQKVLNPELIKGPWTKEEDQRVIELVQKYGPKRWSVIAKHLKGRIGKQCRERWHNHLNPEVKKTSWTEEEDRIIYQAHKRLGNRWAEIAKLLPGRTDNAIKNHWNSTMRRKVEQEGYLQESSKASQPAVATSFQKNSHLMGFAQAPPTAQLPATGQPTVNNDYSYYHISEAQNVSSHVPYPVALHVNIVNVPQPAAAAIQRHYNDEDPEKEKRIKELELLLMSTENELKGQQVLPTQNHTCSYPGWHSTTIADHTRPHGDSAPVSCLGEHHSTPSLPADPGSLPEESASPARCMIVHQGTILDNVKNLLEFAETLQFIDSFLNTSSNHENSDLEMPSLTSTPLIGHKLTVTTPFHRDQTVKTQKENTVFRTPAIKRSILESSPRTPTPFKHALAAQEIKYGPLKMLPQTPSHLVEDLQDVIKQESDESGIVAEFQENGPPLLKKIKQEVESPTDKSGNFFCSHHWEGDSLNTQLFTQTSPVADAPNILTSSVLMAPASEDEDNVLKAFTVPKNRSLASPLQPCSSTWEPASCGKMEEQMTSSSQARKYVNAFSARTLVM
SMILES,outcome,AC50
OCC(F)(F)OC(F)(F)C(F)(F)OC(F)(F)C(F)(F)OC(F)(F)CO,inactive,
O=c1[nH]c2ccccc2c(=O)o1,inactive,
CC(=O)c1ccc(-c2ccccc2)cc1,inactive,
CCCCOCCOP(=O)(OCCOCCCC)OCCOCCCC,inactive,
c1cc2c3c(cccc3c1)CC2,inactive,
O=S(=O)(c1ccc(O)cc1)c1ccc(O)cc1,inactive,
O=S(=O)(F)C(F)(F)C(F)(F)C(F)(F)C(F)(F)C(F)(F)C(F)(F)C(F)(F)C(F)(F)F,inactive,
N#Cc1c(-c2ccc(Cl)cc2)[nH]c(C(F)(F)F)c1Br,inactive,
ClC(Cl)=C(c1ccc(Cl)cc1)c1ccccc1Cl,inactive,
O=[N+]([O-])c1cc(Cl)ccc1Cl,inactive,
Cn1[nH]nnc1=S,inactive,
CC(=O)CCc1ccc2c(c1)OCO2,inactive,
CC(C)CBr,inactive,
CC1=C(C(=O)Nc2ccccc2)S(=O)(=O)CCO1,inactive,
CCN(CC)C1CCCCC1,inactive,
CCN(CC)c1ccccc1,inactive,
O=C(O)C1C(C(=O)O)C2(Cl)C(Cl)=C(Cl)C1(Cl)C2(Cl)Cl (configuration not stated),inactive,
NNC(N)=S,inactive,
CC1(C)CN=C(NN=C(/C=C/c2ccc(C(F)(F)F)cc2)/C=C/c2ccc(C(F)(F)F)cc2)NC1,inactive,
O=C(CBr)OCc1ccccc1,inactive,

SMILES,outcome,AC50
C=C(C)C(=O)OCC1CO1 (configuration not stated),inactive,
CNC(=O)Oc1ccc(N(C)C)c(C)c1,inactive,
Oc1ccccc1Br,inactive,
CCCCCCCc1ccc(O)cc1,inactive,
COC(N)=O,inactive,
COC(=O)C(F)(F)C(F)(F)OC(F)(C(F)(F)F)C(F)(F)OC(F)=C(F)F (configuration not stated),inactive,
CC(O)C#N (configuration not stated),inactive,
CCCCc1ccc(O)cc1,inactive,
CC(Cl)CN(C)C (configuration not stated),inactive,
Cc1cccc(N)c1,inactive,
Cc1cc(C)c(C(=O)P(=O)(c2ccccc2)c2ccccc2)c(C)c1,,62.4 µM (active)
FC(F)(F)C(F)(C(F)(F)F)C(F)(F)C(F)(F)CC1CO1 (configuration not stated),inactive,
COP(=O)(O)OC,inactive,
CO/N=C(/C(=O)OC)c1ccccc1COc1ccccc1C,inactive,
CC(O)C(F)(F)C(F)(F)F (configuration not stated),inactive,
CCCCN(CC)C(=O)SCCC,inactive,
N#Cc1ccc(O)cc1,inactive,
OCC(F)(F)OC(F)(F)C(F)(F)OC(F)(F)C(F)(F)OC(F)(F)F,inactive,
Clc1ccc(Oc2ccccc2)cc1,inactive,

# Target: Nuclear respiratory factor 1 (Homo sapiens) (UniProt Q16656)
# Sequence (Q16656 whole entry, looked up): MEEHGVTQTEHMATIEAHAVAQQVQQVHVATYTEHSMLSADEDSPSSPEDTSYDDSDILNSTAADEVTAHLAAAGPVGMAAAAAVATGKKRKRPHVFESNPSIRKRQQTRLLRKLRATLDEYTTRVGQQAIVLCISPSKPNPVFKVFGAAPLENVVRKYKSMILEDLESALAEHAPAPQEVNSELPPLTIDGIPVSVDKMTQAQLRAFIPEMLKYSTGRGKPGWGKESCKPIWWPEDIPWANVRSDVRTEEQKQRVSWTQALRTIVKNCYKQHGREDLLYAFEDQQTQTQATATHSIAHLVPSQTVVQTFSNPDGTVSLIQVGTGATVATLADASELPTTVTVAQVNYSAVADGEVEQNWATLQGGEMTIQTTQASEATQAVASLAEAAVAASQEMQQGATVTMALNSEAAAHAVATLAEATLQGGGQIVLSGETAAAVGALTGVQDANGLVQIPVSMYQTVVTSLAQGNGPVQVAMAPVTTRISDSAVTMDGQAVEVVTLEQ
# Experiment: ATG_NRF1_CIS: Attagene CIS-FACTORIAL HepG2 Assay for human Nuclear Respiratory Factor 1 (NRF1) Orphan Gene (AID 2282987)
# Conditions: HepG2 NRF1 cis-element reporter, Attagene multiplex; actives raise or lower the signal
# Method in brief: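 HepG2 cells transiently transfected with multiple cis-regulated reporter units, exposed 24 h. Reporter mRNAs measured by RT-PCR, fluorescent labelling, HpaI digestion and capillary electrophoresis; bidirectional fitting against DMSO.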
SMILES,outcome,AC50
OCC(F)(F)OC(F)(F)C(F)(F)OC(F)(F)C(F)(F)OC(F)(F)CO,inactive,
O=c1[nH]c2ccccc2c(=O)o1,inactive,
CC(=O)c1ccc(-c2ccccc2)cc1,inactive,
CCCCOCCOP(=O)(OCCOCCCC)OCCOCCCC,inactive,
c1cc2c3c(cccc3c1)CC2,inactive,
O=S(=O)(c1ccc(O)cc1)c1ccc(O)cc1,inactive,
O=S(=O)(F)C(F)(F)C(F)(F)C(F)(F)C(F)(F)C(F)(F)C(F)(F)C(F)(F)C(F)(F)F,inactive,
N#Cc1c(-c2ccc(Cl)cc2)[nH]c(C(F)(F)F)c1Br,inactive,
ClC(Cl)=C(c1ccc(Cl)cc1)c1ccccc1Cl,inactive,
O=[N+]([O-])c1cc(Cl)ccc1Cl,inactive,
Cn1[nH]nnc1=S,inactive,
CC(=O)CCc1ccc2c(c1)OCO2,inactive,
CC(C)CBr,inactive,
CC1=C(C(=O)Nc2ccccc2)S(=O)(=O)CCO1,inactive,
CCN(CC)C1CCCCC1,inactive,
CCN(CC)c1ccccc1,inactive,
O=C(O)C1C(C(=O)O)C2(Cl)C(Cl)=C(Cl)C1(Cl)C2(Cl)Cl (configuration not stated),inactive,
NNC(N)=S,inactive,
CC1(C)CN=C(NN=C(/C=C/c2ccc(C(F)(F)F)cc2)/C=C/c2ccc(C(F)(F)F)cc2)NC1,,18 µM (active)
O=C(CBr)OCc1ccccc1,inactive,

SMILES,outcome,AC50
C=C(C)C(=O)OCC1CO1 (configuration not stated),inactive,
CNC(=O)Oc1ccc(N(C)C)c(C)c1,inactive,
Oc1ccccc1Br,inactive,
CCCCCCCc1ccc(O)cc1,inactive,
COC(N)=O,inactive,
COC(=O)C(F)(F)C(F)(F)OC(F)(C(F)(F)F)C(F)(F)OC(F)=C(F)F (configuration not stated),inactive,
CC(O)C#N (configuration not stated),inactive,
CCCCc1ccc(O)cc1,inactive,
CC(Cl)CN(C)C (configuration not stated),inactive,
Cc1cccc(N)c1,inactive,
Cc1cc(C)c(C(=O)P(=O)(c2ccccc2)c2ccccc2)c(C)c1,inactive,
FC(F)(F)C(F)(C(F)(F)F)C(F)(F)C(F)(F)CC1CO1 (configuration not stated),inactive,
COP(=O)(O)OC,inactive,
CO/N=C(/C(=O)OC)c1ccccc1COc1ccccc1C,inactive,
CC(O)C(F)(F)C(F)(F)F (configuration not stated),inactive,
CCCCN(CC)C(=O)SCCC,inactive,
N#Cc1ccc(O)cc1,inactive,
OCC(F)(F)OC(F)(F)C(F)(F)OC(F)(F)C(F)(F)OC(F)(F)F,inactive,
Clc1ccc(Oc2ccccc2)cc1,inactive,

# Tested on: not listed separately
# Experiment: ATG_NFI_CIS: Attagene CIS-FACTORIAL HepG2 Assay for human Nuclear Factor I (NFI) (AID 2282989)
# Conditions: HepG2 cis-regulatory reporter, NFI response element transcription; actives raise or lower the signal
# Method in brief: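 Transient MRTU transfection of HepG2 → 24 h chemical dosing → total RNA, oligo(dT) RT → PCR, 6-FAM primer extension, HpaI cut → capillary electrophoresis. Endpoint fitted bidirectionally relative to DMSO.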
SMILES,outcome,AC50
OCC(F)(F)OC(F)(F)C(F)(F)OC(F)(F)C(F)(F)OC(F)(F)CO,inactive,
O=c1[nH]c2ccccc2c(=O)o1,inactive,
CC(=O)c1ccc(-c2ccccc2)cc1,inactive,
CCCCOCCOP(=O)(OCCOCCCC)OCCOCCCC,inactive,
c1cc2c3c(cccc3c1)CC2,inactive,
O=S(=O)(c1ccc(O)cc1)c1ccc(O)cc1,inactive,
O=S(=O)(F)C(F)(F)C(F)(F)C(F)(F)C(F)(F)C(F)(F)C(F)(F)C(F)(F)C(F)(F)F,inactive,
N#Cc1c(-c2ccc(Cl)cc2)[nH]c(C(F)(F)F)c1Br,inactive,
ClC(Cl)=C(c1ccc(Cl)cc1)c1ccccc1Cl,,181 µM (active)
O=[N+]([O-])c1cc(Cl)ccc1Cl,inactive,
Cn1[nH]nnc1=S,inactive,
CC(=O)CCc1ccc2c(c1)OCO2,inactive,
CC(C)CBr,inactive,
CC1=C(C(=O)Nc2ccccc2)S(=O)(=O)CCO1,inactive,
CCN(CC)C1CCCCC1,inactive,
CCN(CC)c1ccccc1,inactive,
O=C(O)C1C(C(=O)O)C2(Cl)C(Cl)=C(Cl)C1(Cl)C2(Cl)Cl (configuration not stated),inactive,
NNC(N)=S,inactive,
CC1(C)CN=C(NN=C(/C=C/c2ccc(C(F)(F)F)cc2)/C=C/c2ccc(C(F)(F)F)cc2)NC1,,15.4 µM (active)
O=C(CBr)OCc1ccccc1,inactive,

SMILES,outcome,AC50
C=C(C)C(=O)OCC1CO1 (configuration not stated),inactive,
CNC(=O)Oc1ccc(N(C)C)c(C)c1,inactive,
Oc1ccccc1Br,inactive,
CCCCCCCc1ccc(O)cc1,inactive,
COC(N)=O,inactive,
COC(=O)C(F)(F)C(F)(F)OC(F)(C(F)(F)F)C(F)(F)OC(F)=C(F)F (configuration not stated),inactive,
CC(O)C#N (configuration not stated),inactive,
CCCCc1ccc(O)cc1,inactive,
CC(Cl)CN(C)C (configuration not stated),inactive,
Cc1cccc(N)c1,inactive,
Cc1cc(C)c(C(=O)P(=O)(c2ccccc2)c2ccccc2)c(C)c1,,55.2 µM (active)
FC(F)(F)C(F)(C(F)(F)F)C(F)(F)C(F)(F)CC1CO1 (configuration not stated),inactive,
COP(=O)(O)OC,inactive,
CO/N=C(/C(=O)OC)c1ccccc1COc1ccccc1C,inactive,
CC(O)C(F)(F)C(F)(F)F (configuration not stated),inactive,
CCCCN(CC)C(=O)SCCC,inactive,
N#Cc1ccc(O)cc1,inactive,
OCC(F)(F)OC(F)(F)C(F)(F)OC(F)(F)C(F)(F)OC(F)(F)F,inactive,
Clc1ccc(Oc2ccccc2)cc1,inactive,
